Screens from PubChem BioAssay.
Many of the other results were omitted from the sample, so hits are more common in it than they were.
CHX counter = counter-screen hit for Shiga toxin inhibitors, cycloheximide; cell reporter, cycloheximide protein synthesis inhibition counterscreen; max response, %; actives 12% (n = 300,000); AID 2314; in the data active means max response mostly above about 13%, no sharp cut-off; inactive means mostly below about 14%; further: read at 38.3 µM for the half of the compounds with a filed dose; 0% is about no effect
AmpC no deterg = AmpC beta-lactamase inhibition without detergent; P00811; AmpC nitrocefin hydrolysis, absorbance 480 nm, 0.0001% Triton; Potency, µM (titrated, usually from 57.1 µM), for inactives: at the highest dose activity change, negative = inhibition, hits mostly inhibitors; actives 0.52% (n = 330,000);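 further: potency means the concentration at half of the fitted maximal effect; plate controls were no compound for no effect and no enzyme for full effect; nearly all actives have a fitted effect of over 20% in size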
Target sequence (P00811 whole entry, looked up): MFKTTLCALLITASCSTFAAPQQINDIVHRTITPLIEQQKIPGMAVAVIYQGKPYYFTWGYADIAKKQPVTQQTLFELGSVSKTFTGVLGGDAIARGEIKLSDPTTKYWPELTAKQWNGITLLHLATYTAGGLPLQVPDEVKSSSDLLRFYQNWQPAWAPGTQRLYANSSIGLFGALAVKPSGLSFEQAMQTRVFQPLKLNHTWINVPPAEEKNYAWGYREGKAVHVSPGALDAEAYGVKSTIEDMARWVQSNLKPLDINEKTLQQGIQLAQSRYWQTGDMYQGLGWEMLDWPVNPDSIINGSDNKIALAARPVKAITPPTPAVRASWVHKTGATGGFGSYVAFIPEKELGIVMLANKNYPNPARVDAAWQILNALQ
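20 mM phosphate pH 7.0 + 0.01% (detergent screen) or 0.0001% Triton X-100; 5.3 nM AmpC reagent; cpd preinc 15 min RT; nitrocefin (800 uM stock) to start; A480 q20 s × 4 min; Activity was normalised to no-enzyme and no-compound control wells.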
NS1 function inh = blocks influenza NS1 protein function. actives 0.4% (n = 270,000). Potency, µM (top dose mostly 46.1 µM), without a hit: top-dose activity, positive = more growth; calls by dose curve; further: potency means the concentration at half of the fitted maximal effect; actives are rising curves; nearly all actives have a fitted effect of over 50% in size
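Growth recovery, yeast-based: influenza A NS1 expressed in S. cerevisiae causes slow growth, and suppressors are detected by OD600. The parent strain without NS1 is used as positive control.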
Shiga inhibitor = Shiga toxin inhibition; Vero cells, Shiga toxin protein synthesis inhibition reporter; inhibition, % at 38.7 µM; actives 9.2% (n = 290,000); in the data active means inhibition mostly above about 28%, no sharp cut-off; inactive means mostly below about 43%; further: 0% is about no effect
AmpC inh detg = AmpC beta-lactamase inhibition with detergent present | actives 0.041% (n = 370,000) | P00811 | AID 485294 | Potency, µM (titrated, usually from 114 µM), inactives show at the top dose activity change, negative = inhibition, most hits filed as inhibitors | AmpC hydrolysis of nitrocefin, absorbance 480 nm, 0.01% Triton;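 further: potency means the concentration at half of the fitted maximal effect; 0% = no-compound wells and -100% = no-enzyme wells; nearly all actives have a fitted effect of over 25% in size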
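20 mM phosphate pH 7.0 + 0.01% (detergent screen) or 0.0001% Triton X-100; 5.3 nM AmpC reagent; cpd preinc 15 min RT; nitrocefin (800 uM stock) to start; A480 q20 s × 4 min; Activity was normalised to no-enzyme and no-compound control wells.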
* hit, by the source's call; i = inactive; ? = inconclusive; . = not tested or not shown; ! = not active in a repeat; [ ] = remark or other dose. Unless noted, the call rests on the fitted dose curve; in most records, active means well fitted curve in the direction sought with a large enough effect; inconclusive means small, poorly fitted or top-dose-only effect, or another doubt; inactive means no such curve, though single readings can be large; an effect the other way counts as inactive or inconclusive.

SMILES	CHX counter	AmpC no deterg	NS1 function inh	Shiga inhibitor	AmpC inh detg
Cc1cc(C(=O)CSc2ccc(F)cc2)cc(C)c1O	35*	-30%	-9%	61*	-4%
O=C1CC(c2ccc3c(c2)OCO3)c2cc(O)ccc2O1 (stereo unspecified)	-1	.	.	i	.
O=C(/C=C/c1ccc(OCc2cccc(Cl)c2)cc1)N1CCOCC1	24*	-8%	.	45	1%
O=c1cc(N2CCOCC2)oc2c(-c3ccccc3)cccc12	.	.	0%	.	.
Cc1c(C(=O)OCC(=O)Nc2cccc(S(N)(=O)=O)c2)oc2c1ccc1ccccc12	6	11µM*	7%	5	-2%
CC(C)CN(CCNC(=O)c1cn(C)c2ccc(S(=O)(=O)N3CCCCCC3)cc2c1=O)CC(C)C	.	.	.	.	2%
COc1ccc(Cn2c(SCC(=O)NCc3ccc(Cl)cc3)nc3ccsc3c2=O)cc1	.	.	.	.	18%
CN1CCN(CC(=O)Nc2nc3ccccc3s2)CC1	18*	-14%	18%	26	-12%
COc1ccc(-c2csc(NC(=O)C3COc4ccccc4O3)n2)cc1OC (stereo unspecified)	-1	53%	?	-4	3%
O=C(Nc1ccccc1)Nc1ccc(C(=O)N2CCCC2)cc1	19*	-8%[2.29 µM]	-3%	45*	-5%
Cc1ccc(C)c(OCc2cc(C(=O)N3CCc4sccc4C3)no2)c1	-2	-18%	20%	-27	-7%
CCCCOc1ccc(CN2CCN(CCO)CC2)cc1	29*	-5%	-6%	24	?
Cc1ccc(C)c(-c2nc3ccc(N)cc3[nH]2)c1	14*	-15%	?	33	3%
COc1ccccc1Cn1c(CNS(=O)(=O)c2cccc([N+](=O)[O-])c2)nc2cccnc21	.	.	.	.	3%
COc1cccc(/C=C/C(=O)c2ccc3c(c2)OCO3)c1OC	.	-6%	.	.	4%
Cc1ccc(S(=O)(=O)Nc2ccc(-c3cn4ccc(C)cc4n3)cc2)cc1	8	-27%	20%	19	0%
CCN1CCN(Cc2nc3c(c(=O)n(C)c(=O)n3C)n2Cc2cccc3ccccc23)CC1	-4	0.16µM*	-20%	-6	-1%
Cc1cccc(C)c1NC(=S)NC(=O)c1ccccc1F	-3	-10%	?	-12	0%
CSc1ccccc1OCc1cc(C(=O)NCc2cccc(C)n2)no1	80*	4%	-9%	99*	-1%
O=C(c1ccc(F)cc1)n1ccc(-c2cnc(-c3ccccc3)s2)n1	41*	-21%	-64%	73*	2%
COC(=O)c1ccc(NCCC(=O)O)cc1	-2	-37%	6%	-1	3%
COc1ccc(-c2nc(CS(=O)(=O)CC(=O)NCCCN3CCN(C)CC3)c(C)o2)cc1	4	48%	6%	-8	-6%
COc1ccc(NC(=O)Nc2nnc(N(C)C3CCCCC3)s2)c(OC)c1	.	.	.	.	-2%
COc1cccc(OCCSc2nc(N)cc(N)n2)c1	38*	-20%	-105%	81	1%
COC(=O)c1ccc(N=Nc2ccccc2)cc1	32*	-9%	.	79*	?
SMILES	CHX counter	AmpC no deterg	NS1 function inh	Shiga inhibitor	AmpC inh detg
CCN(CC)c1ccc(C(=O)OCC(=O)N2CCCC2)cc1	29*	0%	-9%	59*	?
O=C(NCCc1ccccc1)c1cnc2sccn2c1=O	43*	-48%	-10%	93*	-8%
c1cnc2ccc(-c3ccc4ncccc4c3)cc2c1	27*	-21%	-54%	.	?
Oc1cccc(/C=N/Nc2cc(N3CCOCC3)nc(N3CCOCC3)n2)c1	19*	-20%	0%	-2	-1%
Clc1ccccc1-c1nnc(CNC2CC2)o1	15	-9%	.	20	-1%
Cc1ccccc1CSc1nsc(N)n1	13	-29%	-94%	26	-1%
O=C(NNC1CC(=O)N(c2ccc(Br)cc2)C1=O)c1cccs1 (stereo unspecified)	14	-31%	-2%	35*	?
Cc1c2cnn(-c3ccccc3)c(=O)c2c(C)n1C(C)C(=O)Nc1ccccc1C(F)(F)F (stereo unspecified)	.	.	.	.	23%
C=CCSc1nnc(-c2cccnc2)o1	15*	-6%	-4%	22*	-7%
CC(C)Oc1ccc(CNS(=O)(=O)c2cnc(N)nc2)cc1	.	.	.	.	-8%
O=C(CSc1n[nH]c(-c2cccnc2)n1)Nc1ccccc1C(F)(F)F	-5	-10%	13%	-13	-8%
Cc1onc(-c2ccccc2)c1-c1ccc(S(N)(=O)=O)cc1	38*	-22%	.	69*	-1%
Cn1c(N)nc2c(nc(OCc3ccccc3)n2[C@@H]2O[C@H](CO)[C@@H](O)[C@@H]2O)c1=O	.	.	-3%	.	.
Cc1c(C#N)c(O)n(CCO)c(=O)c1N=Nc1ccc2c(c1)COC2=O	27*	-20%	6%	31	10%
Nc1nc(SCC(=O)Nc2ncc(Cl)cc2Cl)n[nH]1	.	-10%	.	.	1%
COc1ccc(CN=C2NN=C(c3ccccc3)CS2)cc1	48*	-33%	.	101*	10%
CC(N=Cc1cc([N+](=O)[O-])ccc1O)c1ccccc1 (stereo unspecified)	3	-31%	.	32	-5%
COc1cccc(NC(=O)c2ccc3snnc3c2)c1	37*	-19%	2%	81*	0%
CCCCCCc1ccc(N2C[C@H](C)[C@@H](CC(=O)NCc3ccccc3)C2=O)cc1	8.5*	-4%	2%	-1	-11%
Fc1ccc2c(c1)/C(=N/Nc1ccccn1)CCS2	30*	-19%[11.4 µM]	.	58*	-13%
COc1ccccc1C(=O)OCc1nc(N)nc(Nc2ccccc2C)n1	36*	-8%	-4%	43	-11%
Cc1cccc(-c2noc(CN(C)C(=O)c3ccco3)n2)c1	30*	-8%	-4%	154*	-4%
COc1cc(CNn2c(C)n[nH]c2=S)cc(Br)c1OCC(=O)NC(C)(C)C	1	45%	7%	.	-9%
CCOc1ccc(N(CC(=O)Nc2cc(Cl)ccc2C)S(C)(=O)=O)cc1	0	45%	29%	-1	3%
COc1cccc(NC(=O)N2CCCC2C(=O)Nc2cc(C)ccc2OC)c1 (stereo unspecified)	-3	-7%	-4%	-7	-11%
SMILES	CHX counter	AmpC no deterg	NS1 function inh	Shiga inhibitor	AmpC inh detg
O=C(COC(=O)c1ccccc1Br)NCc1cccs1	.	-34%	.	.	.
CCOc1ccccc1CNC(=O)CCn1cccn1	.	.	.	.	-6%
Cc1ccccc1-c1ccc(C(=O)NCc2ccccc2)o1	14*	-23%	-54%	11	0%
C/C(=N\NC(=O)c1cccs1)c1ccc(C(=O)O)s1	64*	5%	1%	83*	0%
c1ccc(-c2cn3c(n2)SCC3)cc1	29*	-10%	0%	50*	2%
O=C(Cn1ncc2c1-c1ccccc1OC2)N(Cc1ccco1)C1CCCCC1	-3	23%	-48%	-9	?
